High-throughput results deposited in PubChem by National Center for Advancing Translational Sciences (NCATS).
Only some compounds are listed: those with a hit (about 5.4% of all), similar ones and a draw of the others.
RORgamma inh: blocks mouse ROR gamma transcriptional activity; P51450; Drosophila S2 Gal4-RORgamma UAS-luciferase reporter, 20 h; Potency, µM (titrated, usually from 53.6 µM), for inactives: at the highest dose activity change, negative = inhibition, usual class: inhibitors; 310,000 tested, 5.4% active; AID 2551; also: potency is read from the fitted curve at half-maximal effect; % is scaled to controls: 0 for no effect and ±100 for the full control effect; nearly all actives have a fitted effect of over 60% in size
Target sequence (P51450 whole entry, looked up, the tested form may be a part): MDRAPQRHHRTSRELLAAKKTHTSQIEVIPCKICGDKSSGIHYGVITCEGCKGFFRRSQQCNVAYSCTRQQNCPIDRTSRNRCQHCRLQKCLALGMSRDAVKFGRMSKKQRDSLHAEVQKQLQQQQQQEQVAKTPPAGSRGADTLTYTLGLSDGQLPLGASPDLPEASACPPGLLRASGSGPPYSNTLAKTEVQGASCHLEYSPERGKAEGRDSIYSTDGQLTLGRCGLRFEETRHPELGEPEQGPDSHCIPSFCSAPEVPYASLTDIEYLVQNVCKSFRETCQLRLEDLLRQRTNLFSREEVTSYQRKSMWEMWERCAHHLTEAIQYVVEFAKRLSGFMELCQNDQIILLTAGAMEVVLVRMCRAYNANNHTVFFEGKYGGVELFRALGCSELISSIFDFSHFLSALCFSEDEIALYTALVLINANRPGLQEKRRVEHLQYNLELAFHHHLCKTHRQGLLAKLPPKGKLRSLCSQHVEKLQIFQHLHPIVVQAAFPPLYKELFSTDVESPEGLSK
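Stably transfected Drosophila Schneider cells are the test system, with ROR gamma fused to Gal4 and luciferase under UAS control; luminescence is read after 20 hr of 700 uM copper sulfate induction at ambient temperature.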
p53 reactivation: mutant p53 re-activation in reporter cells; H1299 p53-A138V BP100-luciferase reporter, luminescence, 24 h; Potency, µM (series often up to 92.2 µM), for the others: at the top dose activity change, positive = activation, usual class: activators; 320,000 tested, 0.063% active; also: potency is read from the fitted curve at half-maximal effect; % of control where 0% means no effect; nearly all actives have a fitted effect of over 45% in size
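H1299 (p53-null), stable ts p53-A138V + BP100-Luc; 1000 cells/well, Opti-MEM/10% FBS; cpd 4 pt, 1:5; 24 h, 37 deg C, 5% CO2; detection reagent 10 min RT; luminescence.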
CtBP-E1A blk: blocks the CtBP interaction with E1A. AlphaScreen GST-E1A/His-CtBP binding, 1536-well; hits give low values. activity change, % (no concentration beside the values). 340,000 tested, 0.49% active; in the data active = activity change below about -65%; inconclusive = mostly about -30% to -63%; also: % is scaled to controls: 0 for no effect and ±100 for the full control effect
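AlphaScreen with 125 nM GST-E1A and 125 nM His-CtBP (5X stocks) in Tris pH 8.0, 300 mM NaCl, BSA, Tween 20, TCEP. Compounds preincubated 2 h at 37 deg C, then glutathione donor/nickel acceptor beads added for 1 h at 37 deg C in dark.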
Six1-Eya2 blk: blocks human Six1 binding to Eya2; AlphaScreen GST-Six1/His-Eya2 binding, biochemical; hits give low values; activity change, % (no concentration beside the values); 360,000 tested, 0.56% active; Q15475+O00167; in the data active = activity change below about -65%; inconclusive = mostly about -30% to -63%; also: % is scaled to controls: 0 for no effect and ±100 for the full control effect
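AlphaScreen with GST-Six1 and His-Eya2 (5X mix: 250 nM and 500 nM), glutathione donor and nickel acceptor beads; buffer 50 mM Tris pH 8.0, 300 mM NaCl, 1 mM TCEP; 1 h at 37 C in the dark.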
VP16 counter: counter-screen for ROR gamma inhibitors: Gal4-VP16 reporter. Drosophila S2 Gal4-VP16 UAS-luciferase, luminescence, 20 h. Potency, µM (series often up to 53.6 µM), for inactives: at the top dose activity, negative = inhibition, actives largely listed as inhibitors. 310,000 tested, 3.5% active;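 also: Gal4-VP16 expression switched on by copper sulfate through the metallothionein promoter; potency is read from the fitted curve at half-maximal effect; % is scaled to controls: 0 for no effect and ±100 for the full control effect; nearly all actives have a fitted effect of over 50% in size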
The depositor's hits bear a star. Unless noted, calls follow the shape of the dose curve; as a rule, active = well fitted curve in the direction sought with a large enough effect; inconclusive = small, poorly fitted or top-dose-only effect, or another doubt; inactive = no such curve, though single readings can be large; an effect the other way counts as inactive or inconclusive.

For CCCCn1c(SCC(=O)NC(C)CC)nc2ccc(N3CCOCC3)cc2c1=O (configuration not stated) the results were RORgamma inh 1.3µM*, p53 reactivation 10%, CtBP-E1A blk 2, Six1-Eya2 blk 0 and VP16 counter 20µM*.
Screening Cc1ccc(S(=O)(=O)NCc2ccccn2)cc1C returned RORgamma inh -43%, Six1-Eya2 blk 10 and VP16 counter -5%.
`Cc1ccccc1NC(=O)CSc1nnc(-c2ccccc2)n1-c1ccccc1` gave RORgamma inh 13%, p53 reactivation -8%, CtBP-E1A blk -10, Six1-Eya2 blk -10 and VP16 counter 0%.
`Cc1cc(N2CCCCC2)nc(NCc2ccccc2)n1` gave RORgamma inh 20µM*, p53 reactivation -2%, CtBP-E1A blk -24, Six1-Eya2 blk -2 and VP16 counter inconclusive.
`O=C(N/N=C/c1ccsc1)c1cc(-c2cccs2)nc2ccccc12` gave RORgamma inh 4µM*, p53 reactivation 2%, CtBP-E1A blk -19, Six1-Eya2 blk -7 and VP16 counter 4.5µM*.
For NNc1nc(-c2ccccc2)c2cc(Cl)ccc2n1 the results were RORgamma inh 13µM*, p53 reactivation -1%, CtBP-E1A blk -14, Six1-Eya2 blk -25 and VP16 counter -24%.
`Nc1nc(CN2CCN(c3ccccc3F)CC2)nc(N2CCCc3ccccc32)n1` gave RORgamma inh 11µM*, p53 reactivation -9%, CtBP-E1A blk 1, Six1-Eya2 blk -2 and VP16 counter inconclusive.
For S=C(NCCc1cccc(Cl)c1)NC1CCCCC1 the results were RORgamma inh 4.5µM*, p53 reactivation inconclusive, CtBP-E1A blk 0, Six1-Eya2 blk 9 and VP16 counter 5.6µM*.
`O=C(C1CCN(S(=O)(=O)c2cccs2)CC1)N1CCN(Cc2ccccc2)CC1` gave RORgamma inh 29%, p53 reactivation -1%, Six1-Eya2 blk 19 and VP16 counter -10%.
`Cc1ccc2nc3c(cc(S(=O)(=O)c4ccccc4)c(=N)n3C3CCCC3)c(=O)n2c1` gave CtBP-E1A blk 8 and Six1-Eya2 blk 6.
Screening CCOC(=O)N1CCN(C(=S)NC(=O)c2ccc(F)cc2)CC1 returned RORgamma inh 2µM*, p53 reactivation 1%, CtBP-E1A blk 3, Six1-Eya2 blk 3 and VP16 counter 3.5µM*.
`CCCCn1c(=S)[nH]c2c(oc3ccc(Cl)cc32)c1=O` gave RORgamma inh 1.1µM*, p53 reactivation -10% and VP16 counter inconclusive.
S=C(Nc1nc2c(s1)CCCC2)NC1CC1 was read as RORgamma inh 1.3µM*, p53 reactivation inconclusive, CtBP-E1A blk 1, Six1-Eya2 blk -9 and VP16 counter 1.8µM*.
`C[C@@H](NC(=O)c1nc[nH]c1C(=O)N[C@H](C)c1ccccc1)c1ccccc1` gave p53 reactivation -3% and Six1-Eya2 blk -16.
`O=C(/C=C/c1ccc([N+](=O)[O-])s1)N1CCCCC1` gave RORgamma inh 11µM*, p53 reactivation inconclusive, CtBP-E1A blk -6, Six1-Eya2 blk -8 and VP16 counter inconclusive.
O=C(C1=C[C@H](C2CCCCC2)C[C@H](OCc2ccc(CO)cc2)O1)N1CCN(Cc2ccccc2)CC1 was read as RORgamma inh 35%, p53 reactivation -1%, CtBP-E1A blk -14, Six1-Eya2 blk -9 and VP16 counter -18%.
For Cc1ccc(C)c(S(=O)(=O)N2CCN(C(=O)c3cccnc3)CC2)c1 the results were RORgamma inh 22%, p53 reactivation -7%, CtBP-E1A blk 0, Six1-Eya2 blk 21 and VP16 counter -3%.
Screening CC(C)Cn1c(N)c(C(=O)CSc2ncnc3sc4c(c23)CCCC4)c(=O)n(C)c1=O returned RORgamma inh -16%, p53 reactivation 1%, CtBP-E1A blk 4, Six1-Eya2 blk 11 and VP16 counter -7%.
CN(C)S(=O)(=O)c1cccc(NC(=O)c2ccccc2OCc2ccc(F)cc2)c1 was read as RORgamma inh -44%, p53 reactivation 2%, CtBP-E1A blk -14, Six1-Eya2 blk -22 and VP16 counter -3%.
For O=C(CSc1ncc(-c2ccc(F)cc2)n1Cc1ccco1)Nc1nccs1 the results were RORgamma inh -24%, p53 reactivation 6%, CtBP-E1A blk -2, Six1-Eya2 blk -5 and VP16 counter -5%.
Screening Cc1ccccc1NC(=S)NC(=O)C1CCCCC1 returned RORgamma inh 4µM*, p53 reactivation 12%, CtBP-E1A blk 5, Six1-Eya2 blk 6 and VP16 counter inconclusive.
COc1ccc(NC(=O)CC(C)C)c([N+](=O)[O-])c1 was read as RORgamma inh 8%, p53 reactivation 1%, CtBP-E1A blk 10, Six1-Eya2 blk 25 and VP16 counter -8%.
For O=C(/C=C\Nc1cccc(F)c1)c1ccc2c(c1)OCO2 the results were RORgamma inh inconclusive, p53 reactivation -4%, CtBP-E1A blk 2, Six1-Eya2 blk 9 and VP16 counter 10µM*.
Screening Cc1n[nH]c(=O)n1-c1ccc(OCc2ccccc2)cc1 returned RORgamma inh 4%, p53 reactivation 4%, CtBP-E1A blk 5, Six1-Eya2 blk -9 and VP16 counter inconclusive.
For COc1cc(OC)cc(C(=O)OCC(=O)c2cc(C)n(CC3CCCO3)c2C)c1 (configuration not stated) the results were p53 reactivation 17%, CtBP-E1A blk -18 and Six1-Eya2 blk -8.
Screening CC1(C(=O)NCc2cccnc2)CCN1C(=O)Cc1cccs1 (configuration not stated) returned CtBP-E1A blk 3 and Six1-Eya2 blk 2.
For Cc1cc(NC(=O)CSc2nc3c([nH]c4ccccc43)c(=O)n2-c2ccccc2F)no1 the results were RORgamma inh -15%, p53 reactivation -7%, CtBP-E1A blk -28, Six1-Eya2 blk -20 and VP16 counter -10%.
C/C(CC(=O)Nc1ccc2c(c1)OCO2)=N\NC(=O)C(c1ccccc1)c1ccccc1 was read as RORgamma inh 16µM*, p53 reactivation 23%, CtBP-E1A blk 12, Six1-Eya2 blk -5 and VP16 counter inconclusive.
COc1cc(/C=N/NC(=O)c2cccc(NC(=O)c3ccccc3)c2)ccc1O was read as RORgamma inh inconclusive, p53 reactivation 4%, CtBP-E1A blk inconclusive, Six1-Eya2 blk inconclusive and VP16 counter 12%.
Screening COc1ccc2cccc(N3CCN(CCNC(=O)c4ccc(F)cc4)CC3)c2c1 returned RORgamma inh 11% and VP16 counter -4%.
O=C(NC(=S)Nc1ccccn1)c1cncc(Br)c1 was read as RORgamma inh 7.9µM*, p53 reactivation inconclusive, CtBP-E1A blk -13, Six1-Eya2 blk -9 and VP16 counter 7.9µM*.
